Assay outcomes (PubChem)
HIF-2a block – HIF-2a inhibition; hit rate 0.72% among 360,000; 786-0 RCC cells HIF-2a reporter, luciferase luminescence, overnight; inhibition, % at 18.8 µM; AID 624352;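 active = inhibition of the luminescence signal of 40% or more relative to plate controls, in a single-dose primary screen at 18.75 µM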
EWS-Fli inh – inhibitors of EWS/Fli oncoprotein transcriptional activity. hit rate 0.67% among 350,000. AID 651661. inhibition, % at 12.6 µM. A673 NR0B1-luciferase reporter, viability-normalised;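 active = mean inhibition of at least 50% after viability correction, with every replicate also passing that limit; inconclusive = mean reaches 50% but only one of two replicates passes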;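 note: firefly luciferase signal divided by Alamar Blue viability fluorescence both relative to DMSO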
CF NFkB block – cystic fibrosis NF-kB activation inhibition. KKLEB NF-kB-GFP reporter, PAF-induced, GFP fluorescence overnight. inhibition, % at 5 µM. hit rate 0.86% among 360,000. AID 588850;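 active = at least 50% inhibition at 5 µM, scaled per plate between neutral and stimulator controls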;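 note: PAF is a Pseudomonas aeruginosa culture filtrate used as stimulus; plate controls were PAF-stimulated DMSO wells for no effect and unstimulated DMSO wells for full effect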
PAX8 inh HTS – inhibitors of PAX8 transcriptional activity in RMG-I cells; AID 652154; RMG-I TPO-luciferase reporter, SteadyGlo, 24 h; hit rate 1.2% among 360,000; inhibition, % at 12.6 µM;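 active = mean replicate inhibition at least 60% with every replicate also reaching 60%; inconclusive = only one of the two criteria is met; inactive = mean below 60% and not all replicates reaching 60%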;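 note: luciferase light reporting Pax8 driven TPO promoter activity; plate controls were median of neutral control wells for no effect and mitoxantrone controls for full effect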
KKLEB tox – counter-screen for CF NF-kB inhibitors: cytotoxicity; activity change (cytotoxicity), % at 5 µM; KKLEB CF airway cells viability, ATPlite luminescence, overnight; active compounds read low; cells stimulated with P. aeruginosa culture filtrate; hit rate 0.36% among 360,000;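 active = corrected activity change at or below -50% at 5 µM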
DNA binder FP – small molecule DNA binding by fluorescence polarization; shares compounds with EWS-Fli inh; salmon sperm DNA acridine orange fluorescence polarization; AC35, µM (series often up to 68 µM), for inactives: top-dose activity change, negative = DNA binding; hit rate 2% among 640; AID 720586;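 active = fitted curve reaches a 35% signal fall AC35 below twice the sample's top valid tested dose, actives reach about 48 µM in these data; inactive = the rest, including activity in the rising direction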;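 note: lower polarization ratio signals compound binding to DNA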
* hit, by the source's call; ? = inconclusive; . = no result given; ! = not confirmed by another sample. Compounds with a hit are over-represented: about 2.1% of the library has one in this group of screens.

SMILES	HIF-2a block	EWS-Fli inh	CF NFkB block	PAX8 inh HTS	KKLEB tox	DNA binder FP
COc1ccc2c3c([nH]c2c1)[C@@H](CO)N(C(=O)C1CC1)CC31CN(S(C)(=O)=O)C1	.	2	.	-12	.	.
O=C(Nc1ccc2c(c1)OCO2)N1C[C@@H]2N[C@H](C1)C2c1ccc(C=Cc2ccccc2)cc1 (stereo not given in full)	.	65*!	.	-19	.	-5%
Cc1ccccc1N=Nc1c(O)n(C)c2ccccc12	9	60*	-22	47	12	-17%
Cc1cc(-c2nc3ccccc3s2)ccc1N	-26	61*	-32	15	-29	-11%
C=CCn1c(O)c(N=Nc2ccccc2)c2ccccc21	20	55*	-6	-17	2	-3%
Cc1ccccc1NC(=O)C(=Cc1ccc(C(=O)O)cc1)C(=O)Nc1ccccc1C	42*	54*	0	109*	-44	-9%
CCOc1ccc2nc(NC3=NC(c4ccc(OC)cc4)CC(=O)N3)nc(C)c2c1 (stereo not given)	14	57*	11	.	-16	-1%
COc1ccc(-c2ccc3c(c2)[C@H]2[C@H](CCN2S(=O)(=O)c2ccc(OC)cc2)[C@@H](CO)N3C)cc1	.	55*	.	79*	.	5%
COCC(=O)N1CC[C@@H]2[C@H](CO)Nc3ccc(C#Cc4ccc(F)cc4)cc3[C@@H]21	.	-19	.	15	.	.
O=C(CCCN1C(=O)/C(=C/c2ccccc2Cl)SC1=S)NNC(=O)c1ccc(Cl)cc1Cl	73*	72*	3	21	-8	4%
CCc1cccc2c(C(=O)CN3C(=O)NC4(CCCCC4)C3=O)c[nH]c12	15	51*	16	50	-4	9%
CCc1nc(N)nc(N)c1-c1ccc(Cl)c(N=[N+]=[N-])c1	29	67*!	17	16	-19	-7%
CCCCCCN(C(=O)CCCCCN1C(=O)NC(c2ccc(Cl)cc2)C(C(=O)OCc2ccccc2)=C1C)C(C(=O)NCCCC)c1ccc(OCC(=O)OC)c(C(=O)OC)c1 (stereo not given)	.	66*	.	58	.	0%
CO[C@@H]1CN(C)C(=O)c2ccc(NC(=O)Nc3ccccc3F)cc2OC[C@H](C)N(Cc2ccccc2C(=O)O)C[C@H]1C	.	-16	.	.	.	.
C[C@@H]1CCCCO[C@@H](CN(C)C(=O)C2CCCCC2)[C@@H](C)CN([C@H](C)CO)C(=O)c2cc(NC(=O)Nc3ccc(F)cc3)ccc2O1	.	2	.	2	.	.
CCCn1c(=N)n(CC(=O)c2ccc(Cl)cc2)c2ccccc21	7	-23	-11	-22	-6	.
Oc1ccc(C[C@H]2CN([C@@H](Cc3ccccc3)CN3CCCC3CN3C(=S)NC[C@@H]3Cc3ccccc3)C(=S)N2CC2CCCCC2)cc1 (stereo not given in full)	7	11	.	15	.	.
Cc1noc(C)c1S(=O)(=O)N(C)C[C@H]1Oc2ccc(NS(=O)(=O)c3cn(C)cn3)cc2CC(=O)N([C@@H](C)CO)C[C@@H]1C	.	-8	.	2	.	.
COC(=O)C[C@@H]1CC[C@@H]2[C@H](COc3ccc(NC(=O)c4ccccc4)cc3C(=O)N2C)O1	.	58*	.	6	.	-6%
O=c1[nH]c(=O)n(C2C[C@H](O)[C@@H](CO)O2)cc1C(F)(F)F (stereo not given in full)	7	62*	-1	-18	-3	-9%
COCC#Cc1cnc2c(c1)C(=O)N([C@H](C)CO)C[C@H](C)[C@@H](CN(C)C(=O)CN1CCOCC1)O2	.	-4	.	-29	.	.
O=C(N[C@H]1CC[C@@H](CCNC(=O)C2CCOCC2)O[C@@H]1CO)c1ccncc1	.	3	.	-1	.	.
C#CCOCCOCCOCCNc1nc(N2CCN(C(=O)CCCCCCCCCCNC(=O)Cn3cc(C[C@@H](C)O)nn3)CC2)nc(N2CCN(C(=O)CCCCCCCCCCNC(=O)[C@H](CO)n3cc(CCCSC)nn3)CC2)n1	4	58*	4	39	-8	12%
c1ccc(-c2ccc([C@H]3[C@H]4CNC[C@@H]3N4Cc3cc(-c4ccccc4)on3)cc2)cc1	.	58*	.	11	.	-13%
C[C@H](CO)N1C[C@H](C)[C@@H](CN(C)Cc2ccc(-c3ccccc3)cc2)Oc2ccc(NC(=O)c3ccncc3)cc2CC1=O	.	26	.	32	.	.
O=C(N[C@H]1CC[C@H](CCn2cc(C3(O)CCCC3)nn2)O[C@@H]1CO)C1CCCC1	.	18	.	26	.	.
CN=c1scc(-c2ccccc2F)n1/N=C/c1ccc[nH]1	92*	87*	-17	96*	-55*	-8%
Cc1cc(C)c2c(n1)nn1c(C)c(CCC(=O)NCc3ccco3)c(C)nc21	-4	4	-7	-31	3	.
CO[C@H]1CN(C)C(=O)c2cc(NS(C)(=O)=O)ccc2OC[C@H](C)N(Cc2ccccc2)C[C@H]1C	.	0	.	10	.	.
Cc1ccccc1-c1ccc([C@@H]2[C@@H](CO)N3C(=O)CN(C(=O)Cc4ccccn4)C[C@H]23)cc1	.	1	.	-4	.	.
